From PubChem BioAssay
Several values for one entry are separate records, joined by “and”; a condition that tells them apart may be missing. Identical values can stand only once. Unmarked numbers belong to inactive results. How the calls were made is not given here. Where a SMILES comes first, the peptide text is derived from it. The star is where a group is joined. Boc = CC(C)(C)OC(=O)*

Biological target: Botulinum neurotoxin type A (Clostridium botulinum) (UniProt P0DPI0)
Experiment: BoNT/A light chain protease inhibitors, biochemical, multiplex microsphere flow cytometry, validation set (AID 588460)
Conditions: at 10 µM, hits give high values

Botulinum neurotoxin type A (Clostridium botulinum), sequence (P0DPI0 whole entry, looked up): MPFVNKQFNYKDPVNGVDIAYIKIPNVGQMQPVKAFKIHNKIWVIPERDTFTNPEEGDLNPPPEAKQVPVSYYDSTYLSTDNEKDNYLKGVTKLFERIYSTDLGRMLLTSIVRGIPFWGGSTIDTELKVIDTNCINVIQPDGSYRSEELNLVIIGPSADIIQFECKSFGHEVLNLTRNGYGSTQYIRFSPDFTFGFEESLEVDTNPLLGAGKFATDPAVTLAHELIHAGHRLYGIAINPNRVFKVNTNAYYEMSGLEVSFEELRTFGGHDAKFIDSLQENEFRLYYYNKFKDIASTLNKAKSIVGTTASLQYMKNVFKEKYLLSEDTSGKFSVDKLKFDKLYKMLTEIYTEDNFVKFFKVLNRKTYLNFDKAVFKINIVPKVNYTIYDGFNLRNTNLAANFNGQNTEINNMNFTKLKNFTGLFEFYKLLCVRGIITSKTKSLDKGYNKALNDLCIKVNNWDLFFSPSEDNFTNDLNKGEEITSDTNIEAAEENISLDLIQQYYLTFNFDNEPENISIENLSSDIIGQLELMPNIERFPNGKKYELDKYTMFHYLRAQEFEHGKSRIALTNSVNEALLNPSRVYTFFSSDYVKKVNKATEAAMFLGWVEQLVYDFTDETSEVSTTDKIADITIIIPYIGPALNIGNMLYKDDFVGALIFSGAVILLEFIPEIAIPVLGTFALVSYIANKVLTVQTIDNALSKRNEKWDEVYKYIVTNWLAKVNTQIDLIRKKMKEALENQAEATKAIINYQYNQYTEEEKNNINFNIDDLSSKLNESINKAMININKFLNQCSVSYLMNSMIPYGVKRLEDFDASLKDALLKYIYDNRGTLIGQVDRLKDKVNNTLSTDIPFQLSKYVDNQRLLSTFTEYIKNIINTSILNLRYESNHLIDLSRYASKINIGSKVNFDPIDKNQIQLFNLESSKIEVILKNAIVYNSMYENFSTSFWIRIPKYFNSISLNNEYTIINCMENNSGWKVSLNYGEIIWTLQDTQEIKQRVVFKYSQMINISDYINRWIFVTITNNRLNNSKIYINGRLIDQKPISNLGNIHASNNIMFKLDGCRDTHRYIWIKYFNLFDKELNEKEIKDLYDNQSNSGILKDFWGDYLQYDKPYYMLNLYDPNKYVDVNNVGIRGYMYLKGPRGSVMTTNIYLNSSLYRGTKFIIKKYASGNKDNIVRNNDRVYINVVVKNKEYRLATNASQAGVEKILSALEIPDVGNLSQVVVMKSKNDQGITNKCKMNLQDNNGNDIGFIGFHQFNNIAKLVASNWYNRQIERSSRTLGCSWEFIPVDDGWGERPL

**Q.** With `CCOC(=O)/C=C1\NC(C)(C)Cc2cc(OC)c(OC)cc21` as the molecule, how does the inhibition read?
**A.** Its inhibition is -0.4%.

**Q.** `COc1ccc2cc[nH]c2c1` was tested. Which inhibition did it give?
**A.** Its inhibition is -0.4%.

**Q.** With `CC(C)(C)n1c(=O)[nH]c2c(c1=O)CCC2` as the molecule, how does the inhibition read?
**A.** Its inhibition is -0.4%.

**Q.** How did the inhibition turn out when `CC(=O)OCC[N+](C)(C)C` was run?
**A.** The inhibition was 0.2% and -1.8%.

**Q.** With `COc1cc2c(cc1OC)C(=S)NC(C)(C)C2` as the molecule, how does the inhibition read?
**A.** Its inhibition is -0.8%.

**Q.** How did the inhibition turn out when `CCN(CC)C(=O)c1ccc(O)c(OC)c1` was run?
**A.** Its inhibition is -0.4%.

**Q.** For `Cc1cccc(Oc2coc3cc(OC(=O)c4cncc(Br)c4)ccc3c2=O)c1`, which inhibition is on record?
**A.** The inhibition was 0.8%.

**Q.** `COC1CCN(Cc2cn(Cc3ccccc3)nc2-c2cc3ccccc3o2)CC1` was tested. Which inhibition did it give?
**A.** Its inhibition is -0.8%.

**Q.** Which inhibition does the source give for `COc1cccc2cc(-c3ccccc3)c(=O)oc12` here?
**A.** Its inhibition is -1.7%.

**Q.** How did the inhibition turn out when `CC(=O)CC(c1ccc([N+](=O)[O-])cc1)c1c(O)c2ccccc2oc1=O` (stereo not given) was run?
**A.** The inhibition was 0.2%.

**Q.** With `CC[n+]1ccc2cc(OC)c(OC)cc2c1Cc1ccc(OC)c(OC)c1` as the molecule, how does the inhibition read?
**A.** The inhibition was 0.7%.

**Q.** Which inhibition does the source give for `CN=C(NC#N)NCCSCc1nc[nH]c1C` here?
**A.** The inhibition was 0.9%.

**Q.** Which inhibition does the source give for `CCc1cccc(OC2OC(CO)C(O)C(O)C2NC(C)=O)c1` (stereo not given) here?
**A.** Its inhibition is -0.7%.

**Q.** `CC(=O)/C=C/c1ccc(C)o1` was tested. Which inhibition did it give?
**A.** Its inhibition is 0.9%.

**Q.** How did the inhibition turn out when `CCCCOc1ccc(OCCCN2CCOCC2)cc1` was run?
**A.** Its inhibition is 0.4%.

**Q.** For `Nc1nnc(-c2cccc(Cl)c2Cl)c(N)n1`, which inhibition is on record?
**A.** Its inhibition is 0.8%.

**Q.** With `Cc1cc(OC(C(=O)O)c2ccccc2)c2c(C)c(Cc3ccccc3)c(=O)oc2c1` (stereo not given) as the molecule, how does the inhibition read?
**A.** The inhibition was -0.1%.

**Q.** For `O=c1nc2sc3ccccc3n2c(=O)n1-c1ccc(Cl)cc1`, which inhibition is on record?
**A.** The inhibition was -1.6%.

**Q.** With `COCC1CCCN(Cc2cn[nH]c2-c2cc3ccccc3o2)C1` (stereo not given) as the molecule, how does the inhibition read?
**A.** The inhibition was -1.5%.

**Q.** For `CC(C)(C)OC(=O)N1CCCC1C(=O)NC(Cc1ccccc1)C(=O)O` (stereo not drawn) (Boc-Pro-Phe-OH; configuration not given here), which inhibition is on record?
**A.** Its inhibition is -0.8%.

**Q.** With `CCC12CN3CC(CC)(CN(C1)C31C(=O)N(C)c3ccc(C)cc31)C2=O` (stereo not given) as the molecule, how does the inhibition read?
**A.** The inhibition was 0.1%.

**Q.** With `Cc1ccccc1-c1nn(-c2ccc(F)cc2F)cc1CNCCN(C)C` as the molecule, how does the inhibition read?
**A.** The inhibition was -0.5%.

**Q.** `COc1ccccc1NC(=O)Cn1c(C)cc(=O)c2cccc(OC)c21` was tested. Which inhibition did it give?
**A.** The inhibition was -0.9%.

**Q.** Which inhibition does the source give for `COc1ccc(S(=O)(=O)NC(Cc2cnc[nH]2)C(=O)O)cc1` (stereo not given) here?
**A.** Its inhibition is -0.6%.

**Q.** `C#CCN1C(=O)C(O)(c2c(C)[nH]c3ccccc23)c2ccccc21` (stereo not given) was tested. Which inhibition did it give?
**A.** The inhibition was 0.5%.

**Q.** For `CC(=O)C1=C(NC(=O)c2ccc(C(F)(F)F)cc2)C[C@@H]2[C@H]1C2(C)C`, which inhibition is on record?
**A.** Its inhibition is 1.5%.

**Q.** Which inhibition does the source give for `O=C(c1ccc(-c2ccccc2)c(F)c1)C1CCCN(C(=O)c2cncs2)C1` (stereo not given) here?
**A.** The inhibition was 0.5%.

**Q.** For `Cc1ccc(S(=O)(=O)Oc2ccccc2/C=N/N=C(N)N)cc1`, which inhibition is on record?
**A.** Its inhibition is 1.3%.

**Q.** With `COc1ccccc1NC(=O)C12CCC(C)(C(=O)C1)C2(C)C` (stereo not given) as the molecule, how does the inhibition read?
**A.** Its inhibition is 0.8%.

**Q.** With `Cc1c(OC(=O)CNC(=O)OC(C)(C)C)ccc2c3c(c(=O)oc12)CCC3` as the molecule, how does the inhibition read?
**A.** The inhibition was -0.5%.

**Q.** Which inhibition does the source give for `Cc1nc(NCc2ccco2)c(C#N)c2c1COC(C)(C)C2` here?
**A.** Its inhibition is -1.2%.

**Q.** `CC1(C)[C@@H](O)CC[C@]2(C)[C@H]3C(=O)C=C4[C@@H]5C[C@@](C)(C(=O)O)CC[C@]5(C)CC[C@@]4(C)[C@]3(C)CC[C@@H]12` was tested. Which inhibition did it give?
**A.** The inhibition was -1.5%.

**Q.** Which inhibition does the source give for `NS(=O)(=O)c1cc(C2(O)NC(=O)c3ccccc32)ccc1Cl` (stereo not given) here?
**A.** The inhibition was -1.6%.

**Q.** For `C=C(C)COc1ccc(-c2n[nH]c(C)c2-c2ccc(OC)cc2)c(O)c1`, which inhibition is on record?
**A.** The inhibition was -0.9%.

**Q.** With `Cn1c2ccc(CC(=O)O)cc2c2cc(CC(=O)O)ccc21` as the molecule, how does the inhibition read?
**A.** The inhibition was -0.6%.

**Q.** How did the inhibition turn out when `O=C(CCSc1ccccc1)N1CCCC1` was run?
**A.** The inhibition was -0.9%.

**Q.** How did the inhibition turn out when `CS(=O)(=O)Oc1ccc2c(c1)O/C(=C\C=C\c1ccccc1)C2=O` was run?
**A.** Its inhibition is 28.3%.

**Q.** How did the inhibition turn out when `CCOc1cc2c(cc1OCC)C(c1ccccc1)N(c1ccc(C(=O)O)cc1)C(=O)C2` (stereo not given) was run?
**A.** Its inhibition is -0.7%.

**Q.** With `O=C(NNC(=O)c1cccs1)c1ccco1` as the molecule, how does the inhibition read?
**A.** The inhibition was -2.8%.

**Q.** `CC(=O)C1=C(O)C(=O)N(CC(=O)O)C1c1ccccc1Cl` (stereo not given) was tested. Which inhibition did it give?
**A.** Its inhibition is -0.5%.

Biological target: Lethal factor (Bacillus anthracis) (UniProt P15917)
Sequence (P15917 whole entry, looked up): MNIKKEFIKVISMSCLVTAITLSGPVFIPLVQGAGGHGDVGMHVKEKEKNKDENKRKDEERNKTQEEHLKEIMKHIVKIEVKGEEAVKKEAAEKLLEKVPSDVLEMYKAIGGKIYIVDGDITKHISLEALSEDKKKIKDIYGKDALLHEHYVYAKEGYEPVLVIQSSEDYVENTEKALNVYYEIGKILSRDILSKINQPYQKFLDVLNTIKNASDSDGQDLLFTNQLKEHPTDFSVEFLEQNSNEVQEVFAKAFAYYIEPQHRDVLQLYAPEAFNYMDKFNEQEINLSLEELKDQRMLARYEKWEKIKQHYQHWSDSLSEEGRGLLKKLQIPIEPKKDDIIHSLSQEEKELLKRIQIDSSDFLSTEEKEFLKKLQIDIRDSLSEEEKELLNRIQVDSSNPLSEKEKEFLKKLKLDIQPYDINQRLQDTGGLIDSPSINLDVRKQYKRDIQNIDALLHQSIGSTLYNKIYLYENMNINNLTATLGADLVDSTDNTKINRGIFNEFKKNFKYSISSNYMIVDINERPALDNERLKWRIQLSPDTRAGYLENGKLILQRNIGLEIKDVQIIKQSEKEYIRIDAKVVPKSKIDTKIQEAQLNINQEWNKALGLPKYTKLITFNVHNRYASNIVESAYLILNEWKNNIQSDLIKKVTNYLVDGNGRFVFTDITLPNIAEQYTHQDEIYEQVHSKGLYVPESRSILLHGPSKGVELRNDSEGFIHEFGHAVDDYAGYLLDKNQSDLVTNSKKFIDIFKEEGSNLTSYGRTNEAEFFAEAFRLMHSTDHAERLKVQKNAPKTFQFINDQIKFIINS
Experiment: Bacillus anthracis lethal factor inhibition, microsphere flow cytometry protease assay, validation at 10 µM (AID 588461)
Conditions: multiplex microsphere protease cleavage assay, hits give high values

**Q.** Which inhibition does the source give for `CCOC(=O)/C=C1\NC(C)(C)Cc2cc(OC)c(OC)cc21` here?
**A.** The inhibition was -2.8%.

**Q.** How did the inhibition turn out when `COc1ccc2cc[nH]c2c1` was run?
**A.** Its inhibition is 2.8%.

**Q.** With `CC(C)(C)n1c(=O)[nH]c2c(c1=O)CCC2` as the molecule, how does the inhibition read?
**A.** Its inhibition is -3.9%.

**Q.** `CC(=O)OCC[N+](C)(C)C` was tested. Which inhibition did it give?
**A.** Its inhibition is 3.8% and -0.3%.

**Q.** How did the inhibition turn out when `COc1cc2c(cc1OC)C(=S)NC(C)(C)C2` was run?
**A.** Its inhibition is 2.9%.

**Q.** With `CCN(CC)C(=O)c1ccc(O)c(OC)c1` as the molecule, how does the inhibition read?
**A.** The inhibition was -6.3%.

**Q.** How did the inhibition turn out when `Cc1cccc(Oc2coc3cc(OC(=O)c4cncc(Br)c4)ccc3c2=O)c1` was run?
**A.** Its inhibition is 2%.

**Q.** For `COC1CCN(Cc2cn(Cc3ccccc3)nc2-c2cc3ccccc3o2)CC1`, which inhibition is on record?
**A.** The inhibition was -3.3%.

**Q.** `COc1cccc2cc(-c3ccccc3)c(=O)oc12` was tested. Which inhibition did it give?
**A.** The inhibition was 1.7%.

**Q.** How did the inhibition turn out when `CC(=O)CC(c1ccc([N+](=O)[O-])cc1)c1c(O)c2ccccc2oc1=O` (stereo not given) was run?
**A.** The inhibition was -1.2%.

**Q.** Which inhibition does the source give for `CC[n+]1ccc2cc(OC)c(OC)cc2c1Cc1ccc(OC)c(OC)c1` here?
**A.** Its inhibition is -0.5%.

**Q.** Which inhibition does the source give for `CN=C(NC#N)NCCSCc1nc[nH]c1C` here?
**A.** Its inhibition is -3.5%.

**Q.** `CCc1cccc(OC2OC(CO)C(O)C(O)C2NC(C)=O)c1` (stereo not given) was tested. Which inhibition did it give?
**A.** Its inhibition is -4.6%.

**Q.** `CC(=O)/C=C/c1ccc(C)o1` was tested. Which inhibition did it give?
**A.** The inhibition was 3%.

**Q.** Which inhibition does the source give for `CCCCOc1ccc(OCCCN2CCOCC2)cc1` here?
**A.** The inhibition was -4.8%.

**Q.** How did the inhibition turn out when `Nc1nnc(-c2cccc(Cl)c2Cl)c(N)n1` was run?
**A.** The inhibition was -5.9%.

**Q.** For `Cc1cc(OC(C(=O)O)c2ccccc2)c2c(C)c(Cc3ccccc3)c(=O)oc2c1` (stereo not given), which inhibition is on record?
**A.** Its inhibition is 1.7%.

**Q.** How did the inhibition turn out when `O=c1nc2sc3ccccc3n2c(=O)n1-c1ccc(Cl)cc1` was run?
**A.** Its inhibition is -7.9%.

**Q.** Which inhibition does the source give for `COCC1CCCN(Cc2cn[nH]c2-c2cc3ccccc3o2)C1` (stereo not given) here?
**A.** Its inhibition is -3.9%.

**Q.** Which inhibition does the source give for `CC(C)(C)OC(=O)N1CCCC1C(=O)NC(Cc1ccccc1)C(=O)O` (stereo not drawn) (Boc-Pro-Phe-OH; configuration not given here) here?
**A.** Its inhibition is -0.3%.

**Q.** With `CCC12CN3CC(CC)(CN(C1)C31C(=O)N(C)c3ccc(C)cc31)C2=O` (stereo not given) as the molecule, how does the inhibition read?
**A.** Its inhibition is -7.3%.

**Q.** Which inhibition does the source give for `Cc1ccccc1-c1nn(-c2ccc(F)cc2F)cc1CNCCN(C)C` here?
**A.** Its inhibition is -2.9%.

**Q.** Which inhibition does the source give for `COc1ccccc1NC(=O)Cn1c(C)cc(=O)c2cccc(OC)c21` here?
**A.** The inhibition was -0.2%.

**Q.** How did the inhibition turn out when `COc1ccc(S(=O)(=O)NC(Cc2cnc[nH]2)C(=O)O)cc1` (stereo not given) was run?
**A.** The inhibition was -0.5%.

**Q.** For `C#CCN1C(=O)C(O)(c2c(C)[nH]c3ccccc23)c2ccccc21` (stereo not given), which inhibition is on record?
**A.** The inhibition was -3.2%.

**Q.** For `CC(=O)C1=C(NC(=O)c2ccc(C(F)(F)F)cc2)C[C@@H]2[C@H]1C2(C)C`, which inhibition is on record?
**A.** Its inhibition is -1%.

**Q.** `O=C(c1ccc(-c2ccccc2)c(F)c1)C1CCCN(C(=O)c2cncs2)C1` (stereo not given) was tested. Which inhibition did it give?
**A.** The inhibition was 1.6%.

**Q.** How did the inhibition turn out when `Cc1ccc(S(=O)(=O)Oc2ccccc2/C=N/N=C(N)N)cc1` was run?
**A.** Its inhibition is -7.6%.

**Q.** How did the inhibition turn out when `COc1ccccc1NC(=O)C12CCC(C)(C(=O)C1)C2(C)C` (stereo not given) was run?
**A.** The inhibition was 0.3%.

**Q.** How did the inhibition turn out when `Cc1c(OC(=O)CNC(=O)OC(C)(C)C)ccc2c3c(c(=O)oc12)CCC3` was run?
**A.** Its inhibition is -2.2%.

**Q.** `Cc1nc(NCc2ccco2)c(C#N)c2c1COC(C)(C)C2` was tested. Which inhibition did it give?
**A.** Its inhibition is -0.5%.

**Q.** For `CC1(C)[C@@H](O)CC[C@]2(C)[C@H]3C(=O)C=C4[C@@H]5C[C@@](C)(C(=O)O)CC[C@]5(C)CC[C@@]4(C)[C@]3(C)CC[C@@H]12`, which inhibition is on record?
**A.** Its inhibition is -0.5%.

**Q.** With `NS(=O)(=O)c1cc(C2(O)NC(=O)c3ccccc32)ccc1Cl` (stereo not given) as the molecule, how does the inhibition read?
**A.** Its inhibition is -7.1%.

**Q.** For `C=C(C)COc1ccc(-c2n[nH]c(C)c2-c2ccc(OC)cc2)c(O)c1`, which inhibition is on record?
**A.** The inhibition was 5.2%.

**Q.** `Cn1c2ccc(CC(=O)O)cc2c2cc(CC(=O)O)ccc21` was tested. Which inhibition did it give?
**A.** The inhibition was 7.2%.

**Q.** Which inhibition does the source give for `O=C(CCSc1ccccc1)N1CCCC1` here?
**A.** The inhibition was -2.3%.

**Q.** `CS(=O)(=O)Oc1ccc2c(c1)O/C(=C\C=C\c1ccccc1)C2=O` was tested. Which inhibition did it give?
**A.** The inhibition was 25%.

**Q.** Which inhibition does the source give for `CCOc1cc2c(cc1OCC)C(c1ccccc1)N(c1ccc(C(=O)O)cc1)C(=O)C2` (stereo not given) here?
**A.** Its inhibition is -5.2%.

**Q.** For `O=C(NNC(=O)c1cccs1)c1ccco1`, which inhibition is on record?
**A.** The inhibition was 0.2%.

**Q.** With `CC(=O)C1=C(O)C(=O)N(CC(=O)O)C1c1ccccc1Cl` (stereo not given) as the molecule, how does the inhibition read?
**A.** The inhibition was -3%.
